The values that follow come from PubChem BioAssay.

Activity calls are given as the source filed them.

Test system in the first experiment: not listed separately
The experiment is described as follows: budding yeast growth modifiers under rapamycin – strain BY4716, OD600, 96 h, primary screen (AID 1091). Also: test concentration not given here. The following applies: S. cerevisiae BY4716 + rapamycin, higher = more signal, called active from +8 up or from −8 down.
For the compound `CC(C)[Si](C#C[Si](C(C)C)(C(C)C)C(C)C)(O[C@H](C)c1cn([C@H](CO)Cc2ccccc2)nn1)C(C)C`, the z-score is -0.356 (inactive). As for `[N-]=[N+]=NCc1ccccc1[C@@H]1OC(c2ccc(OCCCO)cc2)=N[C@]1(CCS(=O)(=O)c1ccccc1)C(=O)NCC(O)CO` (some centres undefined), the z-score is 0.897 (inactive). In the case of `CCC(CC)C(O)C1C=CC2C(=O)N(c3ccccc3)C(=O)C2N1Nc1ccc(C(C)C)cc1` (centres undefined), the z-score was 1.23 (inactive).

For `C=C(C)C1CCC(C(O)C2C=CC3C(=O)N(C)C(=O)C3N2N2CCCCC2)CC1` (centres undefined), the z-score is 2.25 (inactive). Take `O=C1NC(=O)C2C1C=CC(C(O)c1cccc3ccccc13)N2Nc1ccc(Cl)cc1Cl` (centres undefined): the z-score was 2.56 (inactive). For `C=CCOC(=O)[C@H]1[C@@H]2C(=O)O[C@@H](c3ccccc3)[C@@H](c3ccccc3)N2[C@@H](c2ccc(OCCOC(=O)[C@@H]3C[C@@H]4C(=O)N[C@@H](CCCCN(C)C)C(=O)N4[C@@H]3c3ccc(O)cc3)cc2)[C@]12C(=O)Nc1ccccc12`, the z-score was 0.436 (inactive).

Take `CCOC(=O)C1=CC[C@@H](c2ccccc2C(F)(F)F)N(S(=O)(=O)c2ccc(C)cc2)[C@H]1c1ccc(C#N)cc1`: the z-score is 3.51 (inactive).

`CCCNC(=O)[C@@H]1c2ccccc2C(=O)N(C(C)C)[C@H]1c1ccc(CO)cc1`: the z-score was -0.148 (inactive).

The next experiment deals with Torsin-1A-interacting protein 2 (Homo sapiens) (UniProt Q8NFQ8). Put plainly: small molecules binding lysate-expressed LULL1 – cell lysate, human LULL1 lysate, 635/667 nm fluorescence, primary screen (AID 1092).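 Also: probe is lysate of COS7 cells overexpressing human LULL1; score merges per-feature 667 nm fluorescence with signal-to-noise.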 Conditions: small-molecule microarray, hLULL1 lysate binding, 635 nm fluorescence; higher = more signal.
Chain of Torsin-1A-interacting protein 2 (Homo sapiens) (Q8NFQ8 whole entry, looked up): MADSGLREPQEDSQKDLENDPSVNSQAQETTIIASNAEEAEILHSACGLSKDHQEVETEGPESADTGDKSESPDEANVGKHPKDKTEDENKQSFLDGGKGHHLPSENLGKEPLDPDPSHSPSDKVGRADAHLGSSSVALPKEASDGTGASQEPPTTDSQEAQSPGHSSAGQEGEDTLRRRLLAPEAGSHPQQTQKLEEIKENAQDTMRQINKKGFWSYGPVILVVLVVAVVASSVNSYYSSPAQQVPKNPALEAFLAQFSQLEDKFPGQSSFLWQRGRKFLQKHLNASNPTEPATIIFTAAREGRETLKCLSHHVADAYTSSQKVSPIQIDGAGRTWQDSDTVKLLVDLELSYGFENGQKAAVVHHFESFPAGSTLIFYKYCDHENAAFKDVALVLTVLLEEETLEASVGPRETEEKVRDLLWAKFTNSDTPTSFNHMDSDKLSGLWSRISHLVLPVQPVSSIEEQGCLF
Regarding `C=C(/C(=C/C[C@H](OC(C)=O)c1ccccc1OCCO)c1cc(C(=O)OC)ccc1OC)C(C)C`, the composite z-score is 1.04.

Compound `C[N+](C)(C)CCCC[C@@H]1NC(=O)[C@H]2C[C@@H](C(=O)NCCCCCCN)[C@@H](c3ccc(O)cc3)N2C1=O` gave a composite z-score of 1.57.

With `COc1ccccc1CN1C(=O)c2ccccc2[C@](Cc2ccccc2I)(C(=O)NCC(F)(F)F)[C@@H]1c1ccc(CO)cc1`, the composite z-score came out at 3.22. For `O=C(NCc1ccccc1)[C@@H]1c2ccccc2C(=O)N(Cc2ccccc2C(F)(F)F)[C@H]1c1ccc(CO)cc1`, the composite z-score is 1.83.

In turn, `COC(=O)[C@H](Cc1ccccc1)N1CC(/C=C/C2CC2)=C[C@H]1[C@H](O)Cc1ccccc1` displayed a composite z-score of 1.18. The same measure, in the same setting: with `CCOC(=O)C1=CC[C@@H](c2ccc(OCc3ccccc3)c(OC)c2)N(S(=O)(=O)c2ccc(C)cc2)[C@H]1c1ccc(SC)cc1` the figure was 3.21. Same read-out and setting: with `COc1cccc(/C=C/C=O)c1` the figure was 0.205; with `CC(=O)NCCCC[C@@H]1NC(=O)[C@H]2C[C@@H](C(=O)NCCCC[N+](C)(C)C)[C@@H](c3cccc(OCCO)c3)N2C1=O`, 1.97. As for `O=C1C2C=CC(C(O)c3ccccc3)N(Nc3ccccc3F)C2C(=O)N1c1ccccc1` (centres undefined), the composite z-score came to 2.61. For the compound `CCOC(=O)C[C@H]1[C@H](OC(=O)c2ccccc2-c2ccccc2)[C@@H](NC(=O)c2ccc(-c3ccccc3)cc2)c2cc(OCCCO)ccc2N1C(=O)c1ccc2ccccc2n1`, the composite z-score came to 1.11. The compound `CO[C@]12C=C(Br)[C@@H](C[C@@H]1c1cccc(C)c1)[C@@]1(CO1)C2=O` had a composite z-score of 0.469. For the compound `[N-]=[N+]=Nc1ccccc1[C@@H]1OC(c2ccc(OCCCO)cc2)=N[C@]1(Cc1ccccc1)C(=O)NCC(O)CO` (some centres undefined), the composite z-score stood at 2.65. For the compound `COc1ccc([Si](C)(C)[C@@H]2[C@@H](CCn3cc([C@H](O)c4ccccc4)nn3)O[C@]3(C(=O)N(Cc4ccc(N5CCC5=O)cc4)c4ccccc43)[C@H]2C)cc1`, the composite z-score amounted to 0.309. With `C=CCC(OC(C)=O)[C@@H]1[C@@H](N(Cc2ccc(-c3cccc(C(F)(F)F)c3)o2)C(=O)c2ccc(C)cc2)c2cc(OCCCO)ccc2N1C(=O)c1ccc2ccccc2c1` (some centres undefined), the composite z-score came to 0.407. Compound `C=CCC(OC(C)=O)[C@@H]1[C@@H](N(Cc2cccc3ccccc23)C(=O)Cc2ccc(F)cc2)c2cc(OCCCO)ccc2N1C(=O)c1ccc2ccccc2n1` (some centres undefined) showed a composite z-score of 0.511.

With `C[C@H]1NC(=O)[C@@]23C(=O)N[C@@H](Cc4ccccc4)C2[C@H](C)[C@@]2(C)O[C@H]2C3/C=C/C/C=C\CNC(=O)[C@H](Cc2ccccc2)NC1=O` (some centres undefined), the composite z-score amounted to 0.834. Turning to `CCCCCCCCCCC(O)C1C=CC2C(=O)N(C)C(=O)C2N1Nc1ccc([N+](=O)[O-])cc1[N+](=O)[O-]` (centres undefined), the composite z-score was found to be 3.02. Consider `NCCCCCCNC(=O)[C@@H]1C[C@@H]2C(=O)N[C@@H](CCCCN)C(=O)N2[C@@H]1c1cccc(OCCO)c1`, for which the composite z-score was 2.14. As to `N#Cc1ccc(C(O)C2C=CC3C(=O)N(c4ccccc4)C(=O)C3N2Nc2ccccc2)cc1` (centres undefined), the composite z-score came to 2.62. Compound `CC1=C([C@H](O)CCc2ccccc2)[C@H](CO)[C@@H]2C(=O)N(C)C(=O)[C@@H]2C1` had a composite z-score of 1.07. Compound `CCOC(=O)C1=CC[C@@H](c2cccc(Cl)c2)N(S(=O)(=O)c2ccc(C)cc2)C1` returned a composite z-score of 2.54.
